Giardia FBPA inh-1 = qHTS Assay for Inhibitors of Fructose-1,6-bisphosphate Aldolase from Giardia Lamblia | A8B2U2 | purified Giardia FBPA | Potency, µM (series often up to 59.6 µM), inactives show at the highest dose activity, negative = inhibition, most hits filed as inhibitors | hit rate 0.71% among 290,000 | AID 2451, 2010; also: nearly all actives have a fitted effect of over 55% in size
Target sequence (A8B2U2 whole entry, looked up): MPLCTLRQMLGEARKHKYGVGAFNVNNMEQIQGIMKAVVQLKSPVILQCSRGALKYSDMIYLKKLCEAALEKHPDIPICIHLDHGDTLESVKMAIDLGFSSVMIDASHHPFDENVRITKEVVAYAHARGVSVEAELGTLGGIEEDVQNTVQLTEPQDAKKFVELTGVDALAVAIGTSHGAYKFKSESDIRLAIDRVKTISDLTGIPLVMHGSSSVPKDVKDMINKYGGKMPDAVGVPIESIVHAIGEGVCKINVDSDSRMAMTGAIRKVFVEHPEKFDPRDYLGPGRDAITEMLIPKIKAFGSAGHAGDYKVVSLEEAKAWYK
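Giardia FBPA (40 nM reagent) was preincubated 10 min at RT with compound (up to 57.5 uM final), then substrate plus GAPDH/TPI/NAD/arsenate coupling system with diaphorase/resazurin was added; resorufin fluorescence (525/598 nm) was read after 20 min.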
LmPK inhibitor = qHTS Assay for Inhibitors of Leishmania Mexicana Pyruvate Kinase (LmPK). purified LmPK, Kinase-Glo ATP luminescence, 1 h. Potency, µM (highest dose often 57.5 µM), for inactives: top-dose activity change, negative = inhibition, usual class: inhibitors. AID 1721, 2009. Q27686. hit rate 0.37% among 290,000
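ATP generated from ADP (0.1 mM) and PEP (0.5 mM) by 0.1 nM LmPK over 1 h at room temperature (pH 7.2 imidazole buffer) was detected by coupled luciferase luminescence. Values were normalized to uninhibited and no-enzyme wells.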
TbPYK inhibitor = qHTS of Trypanosoma Brucei Inhibitors. pyruvate kinase (Trypanosoma brucei), Q57TT1. TbPYK enzyme, Kinase-Glo Plus ATP luminescence, 45 min. Potency, µM (series often up to 76.8 µM), inactives show top-dose activity, negative = inhibition, actives largely listed as inhibitors. hit rate 0.12% among 410,000. AID 624173, 2012; also: nearly all actives have a fitted effect of over 50% in size
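Assay buffer: 50 mM TEA pH 7.2, 100 mM KCl, 10 mM MgCl2, 0.05% BSA, 0.01% Tween-20. Pyruvate kinase from T. brucei plus substrate met compound, then ADP (130 uM final). Luminescence was read post 45 min RT.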
RE007 growth inh = qHTS Assay for Inhibitors of the HIV-1 protein Vpr. hit rate 0.21% among 360,000. S. pombe RE007 Vpr strain, BacTiter-Glo ATP luminescence, 24 h. AID 651644, 2012. Potency, µM (highest dose often 92.2 µM), without a hit: at the top dose activity change, negative = less growth, hits mostly inhibitors; active = well fitted falling curve with a large enough effect; inconclusive = small, poorly fitted or top-dose-only effect; inactive = no such curve, though single readings can be large or run the other way; also: nearly all actives have a fitted effect of over 50% in size
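Fission yeast RE007 carrying one integrated HIV-1 vpr copy, seeded at OD 0.01 in PMG+AL medium with 23 nL pinned compound. Grown 24 h at 30 degrees; viability read by BacTiter-Glo luminescence after 5 min.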
Giardia growth = qHTS Assay for Inhibitors of Fructose-1,6-bisphosphate Aldolase from Giardia Lamblia: Giardia lamblia growth inhibition; shares compounds with Giardia FBPA inh-1; Giardia lamblia trophozoite growth inhibition; Potency, µM (titrated, usually from 57.5 µM), for the others: at the top dose activity change, negative = inhibition, hits mostly inhibitors; hit rate 5% among 1,500; AID 2785, 2010;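 also: trophozoites exposed to compound for 48 h at 37 °C; nearly all actives have a fitted effect of over 70% in size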
Mammalian tox = qHTS Assay for Inhibitors of Fructose-1,6-bisphosphate Aldolase from Giardia Lamblia: Mammalian cellular toxicity; shares compounds with Giardia FBPA inh-1; hit rate 4% among 1,500; Potency, µM (doses to about 57.5 µM), without a hit: at the top dose viability change, negative = toxicity, usual class: inhibitors; mammalian cell viability counter-screen, qHTS;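 also: Chinese hamster ovary cells used as mammalian cytotoxicity surrogate; viability measured as cellular ATP by luminescence; compound exposure lasted 48 h before reading; nearly all actives have a fitted effect of over 60% in size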
Giardia FBPA inh-2 = qHTS Assay for Inhibitors of Fructose-1,6-bisphosphate Aldolase from Giardia Lamblia: Primary screen confirmation. shares compounds with Giardia FBPA inh-1. purified Giardia aldolase enzyme activity, qHTS. hit rate 5% among 1,500. Potency, µM (doses to about 57.5 µM), without a hit: at the highest dose activity change, negative = inhibition, most hits filed as inhibitors; also: nearly all actives have a fitted effect of over 45% in size
Rabbit aldolase = qHTS Assay for Inhibitors of Fructose-1,6-bisphosphate Aldolase from Giardia Lamblia: Rabbit FBPA Selectivity; AID 2794, 2010; shares compounds with Giardia FBPA inh-1; Potency, µM (series often up to 57.5 µM), for the others: at the highest dose activity, negative = inhibition, most hits filed as inhibitors; Rabbit muscle FBPA enzyme inhibition, selectivity counter-screen; hit rate 4% among 1,500; also: nearly all actives have a fitted effect of over 60% in size
Target sequence (P00883 whole entry, looked up): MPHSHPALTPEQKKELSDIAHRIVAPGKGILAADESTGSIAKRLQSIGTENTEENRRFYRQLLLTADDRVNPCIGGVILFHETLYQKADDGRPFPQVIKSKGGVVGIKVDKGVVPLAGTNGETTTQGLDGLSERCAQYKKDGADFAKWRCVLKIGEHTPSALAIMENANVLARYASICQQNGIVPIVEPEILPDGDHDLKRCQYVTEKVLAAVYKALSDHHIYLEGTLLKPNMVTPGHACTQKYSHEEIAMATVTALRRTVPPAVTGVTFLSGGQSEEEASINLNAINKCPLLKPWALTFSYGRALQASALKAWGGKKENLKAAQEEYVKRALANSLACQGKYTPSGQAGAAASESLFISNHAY
GAPDH counter = qHTS Assay for Inhibitors of Fructose-1,6-bisphosphate Aldolase from Giardia Lamblia: Coupling assay counterscreen confirmation; Potency, µM (doses to about 57.5 µM), inactives show top-dose activity change, negative = inhibition, most hits filed as inhibitors; hit rate 6% among 1,500; GAPDH coupling enzyme counterscreen, biochemical, qHTS; shares compounds with Giardia FBPA inh-1; also: nearly all actives have a fitted effect of over 55% in size
An asterisk follows results filed as active; [ ] = remark or other dose. Shown are actives, neighbours in structure and some others; about 0.95% of the full set was active somewhere. Unless noted, calls follow the shape of the dose curve; as a rule, active = well fitted curve in the direction sought with a large enough effect; inconclusive = small, poorly fitted or top-dose-only effect, or another doubt; inactive = no such curve, though single readings can be large; an effect the other way counts as inactive or inconclusive. % is scaled to controls: 0 for no effect and ±100 for the full control effect; potency is read from the fitted curve at half-maximal effect.

What do the screens show for `COC(=O)C1=C(C)OC(N)=C(C#N)C1c1cccnc1` (stereo unspecified)?
Giardia FBPA inh-1: inconclusive; LmPK inhibitor: 3%; TbPYK inhibitor: 4%; RE007 growth inh: -6%

How did O=C1/C(=C/c2ccco2)SC(=S)N1c1cccnc1 do in these assays?
Giardia FBPA inh-1: 8.9µM*; LmPK inhibitor: 5%; TbPYK inhibitor: inconclusive; RE007 growth inh: inconclusive; Giardia growth: inconclusive; Mammalian tox: -5%; Giardia FBPA inh-2: -14%; Rabbit aldolase: -1%; GAPDH counter: -3%

How did Cc1ncoc1C(=O)Nc1ncc([N+](=O)[O-])s1 do in these assays?
Giardia FBPA inh-1: 18µM*; LmPK inhibitor: inconclusive; TbPYK inhibitor: inconclusive; RE007 growth inh: inconclusive; Giardia growth: inconclusive; Mammalian tox: -18%; Giardia FBPA inh-2: 1%; Rabbit aldolase: 2%; GAPDH counter: 11%

Results for Cc1cc(C)n(CC(=O)NC2C(=O)N3C(C(=O)O)=C(CSc4nnc(C)s4)CSC23)n1 (stereo unspecified) ?
Giardia FBPA inh-1: 13µM*; LmPK inhibitor: 14%; TbPYK inhibitor: -6%; RE007 growth inh: -13%; Giardia growth: 3%; Mammalian tox: -2%; Giardia FBPA inh-2: -1%; Rabbit aldolase: 6%; GAPDH counter: 1%

What do the screens show for `Cn1cc(Br)c(C(=O)NC(=S)Nc2ccc(S(N)(=O)=O)cc2)n1`?
Giardia FBPA inh-1: 16µM*; LmPK inhibitor: -8%; TbPYK inhibitor: -9%; RE007 growth inh: -11%; Giardia growth: -26%; Mammalian tox: 10%; Giardia FBPA inh-2: 3%; Rabbit aldolase: 9%; GAPDH counter: 12%

Results for O=C(CCc1ccccc1)NNC(=O)c1ccc(NC(=O)c2ccccc2)cc1 ?
Giardia FBPA inh-1: 2%; LmPK inhibitor: 2%; TbPYK inhibitor: -6%; RE007 growth inh: -14%

How did O=c1[nH]c(=S)c2ncn(-c3ccccc3)c2[nH]1 do in these assays?
Giardia FBPA inh-1: 10µM*; LmPK inhibitor: -1%; TbPYK inhibitor: -7%; RE007 growth inh: -9%; Giardia growth: 10%; Mammalian tox: 7%; Giardia FBPA inh-2: 3%; Rabbit aldolase: 3%; GAPDH counter: 7%

Results for CN(C1=C(NC(=O)c2ccccc2)C(=O)c2ccccc2C1=O)C1CCS(=O)(=O)C1 (stereo unspecified) ?
Giardia FBPA inh-1: 0.63µM*; LmPK inhibitor: -8%; TbPYK inhibitor: -28%; RE007 growth inh: -18%; Giardia growth: 25µM*; Mammalian tox: 40µM*; Giardia FBPA inh-2: inconclusive; Rabbit aldolase: inconclusive; GAPDH counter: 6.3µM*

How did CCN(CC)CCOC(=O)c1ccc(N)cc1Cl do in these assays?
TbPYK inhibitor: -1%

What do the screens show for `CCOC(=O)N/N=C1/C[C@@H](O)[C@@H](O)[C@@H]2[C@H]3C(=O)N(c4ccc(F)cc4F)C(=O)[C@@H]3CC[C@H]12`?
Giardia FBPA inh-1: -1%[12.9 µM]

How did Cc1ccccc1C(=O)O/N=C(\N)c1ccccc1 do in these assays?
Giardia FBPA inh-1: -4%; LmPK inhibitor: -75%; TbPYK inhibitor: inconclusive; RE007 growth inh: -17%

How did Cc1ccc(/C=N/Nc2cn[nH]c(=O)n2)o1 do in these assays?
Giardia FBPA inh-1: 18µM*; LmPK inhibitor: -1%; TbPYK inhibitor: -9%; RE007 growth inh: -9%; Giardia growth: 11%[10.4 µM]; Mammalian tox: 4%; Giardia FBPA inh-2: -7%; Rabbit aldolase: 0%; GAPDH counter: -2%

What do the screens show for `CC(C)(C)c1ccc(C(=O)NCC(c2cccnc2)N2CCc3ccccc3C2)cc1` (stereo unspecified)?
TbPYK inhibitor: -3%

What do the screens show for `CCCc1cc(=O)[nH]c2nnc(SCC(=O)Nc3cccc(C)c3)n12`?
TbPYK inhibitor: 0%

What do the screens show for `CC1NC(=O)C(N)CNC(=O)C(C2CCN=C(N)N2)NC(=O)/C(=C/NC(N)=O)NC(=O)C(CNC(=O)CC(N)CCCN)NC1=O` (stereo unspecified)?
Giardia FBPA inh-1: 6%; TbPYK inhibitor: -2%[33.2 µM]

Results for COC(=O)CCC(=O)OC1(C)C(=O)C2=CN(CCc3ccccn3)C(c3ccc(OC)cc3)=CC2=C(Br)C1=O (stereo unspecified) ?
Giardia FBPA inh-1: inconclusive; LmPK inhibitor: -6%[11.5 µM]; TbPYK inhibitor: -16%; RE007 growth inh: -13%

How did O=C(NC(=S)Nc1ccccc1Br)c1cccnc1 do in these assays?
Giardia FBPA inh-1: 6.3µM*; LmPK inhibitor: -3%; TbPYK inhibitor: 5%; RE007 growth inh: 1%; Giardia growth: inconclusive; Mammalian tox: -9%; Giardia FBPA inh-2: -7%; Rabbit aldolase: 5%; GAPDH counter: -1%

How did CCOC(=O)c1ccccc1N/C=C/C(=O)c1cccs1 do in these assays?
Giardia FBPA inh-1: -4%; LmPK inhibitor: -14%; TbPYK inhibitor: -8%; RE007 growth inh: -9%

How did O=C(CNC(=O)c1cccnc1)N=Nc1c(O)[nH]c2c(Br)cc(Br)cc12 do in these assays?
Giardia FBPA inh-1: 28µM*; LmPK inhibitor: 1%; TbPYK inhibitor: -6%; RE007 growth inh: 2%; Giardia growth: -1%[10.4 µM]; Mammalian tox: -6%; Giardia FBPA inh-2: 7%; Rabbit aldolase: 17%; GAPDH counter: 12%

Results for COc1ccc2c(c1)O[C@@H](c1ccc3c(c1)OCO3)[C@H](O)C2=O ?
Giardia FBPA inh-1: -1%

How did N#CCCN(Cc1ccccc1)C(=S)Nc1ccccc1 do in these assays?
Giardia FBPA inh-1: 3%; LmPK inhibitor: 0%; TbPYK inhibitor: -2%; RE007 growth inh: -5%

How did COc1ccc2ccccc2c1/C=N/O do in these assays?
Giardia FBPA inh-1: 0%; LmPK inhibitor: -1%; TbPYK inhibitor: 7%; RE007 growth inh: -14%

Results for O=C(c1ccccc1)c1ccccc1N1C(=O)C=CC1=O ?
Giardia FBPA inh-1: 16µM*; LmPK inhibitor: 14µM*; TbPYK inhibitor: 5µM*; RE007 growth inh: 35µM*; Giardia growth: -7%[10.4 µM]; Mammalian tox: 7%; Giardia FBPA inh-2: -10%; Rabbit aldolase: -19%; GAPDH counter: -21%

Source: PubChem
